# G9a block – blocks human histone lysine methyltransferase G9a. AID 504332. G9a H3K9 monomethylation, AlphaScreen, 2 h. Q96KQ7. 350,000 tested, 8.8% active. Potency, µM (doses to about 102 µM), usual class: inhibitors; also: nearly all actives have a fitted effect of over 75% in size
# Target sequence (Q96KQ7 913-1193 limits assumed): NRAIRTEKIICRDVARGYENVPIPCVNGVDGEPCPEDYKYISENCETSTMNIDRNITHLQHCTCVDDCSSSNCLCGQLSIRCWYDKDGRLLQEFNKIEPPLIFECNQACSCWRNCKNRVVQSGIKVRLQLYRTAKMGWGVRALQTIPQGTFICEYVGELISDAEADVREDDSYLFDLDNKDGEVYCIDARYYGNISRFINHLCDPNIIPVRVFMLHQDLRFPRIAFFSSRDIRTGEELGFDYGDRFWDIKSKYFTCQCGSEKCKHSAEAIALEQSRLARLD
#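 Methyltransferase reactions run at room temperature for 2 h (20 nM enzyme, 500 nM biotin-H3K9 peptide, 20 uM SAM) after a 15 min compound preincubation; product detected by AlphaScreen beads and anti-H3K9me1 antibody.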
# JMJD2A Tudor inh – blocks the human JMJD2A Tudor domain. 390,000 tested, 4.4% active. Potency, µM (titrated, usually from 114 µM), actives largely listed as inhibitors. AID 504339. AlphaScreen JMJD2A-Tudor / H3K4me3 peptide binding; also: nearly all actives have a fitted effect of over 50% in size
# BAZ2B inh – blocks human BAZ2B. AlphaScreen BAZ2B-H3K14Ac peptide displacement. Potency, µM (series often up to 114 µM), most hits filed as inhibitors. 360,000 tested, 4.4% active. AID 504333; also: nearly all actives have a fitted effect of over 60% in size
#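 Compounds, titrated to a top concentration of 110 uM, were incubated 30 min at room temperature with preformed BAZ2B/acetyl-K14 H3 peptide complex (50 nM each). Proximity signal was measured by AlphaScreen after 20 min with beads.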
# HP1b binding inh – HP1-beta chromodomain-methylated histone interaction inhibition | P83916 | AlphaScreen HP1-beta / biotin-H3K9me3 peptide binding | Potency, µM (titrated, usually from 114 µM), hits mostly inhibitors | 390,000 tested, 0.56% active | AID 540317; also: nearly all actives have a fitted effect of over 70% in size
# Target sequence (P83916 whole entry, looked up): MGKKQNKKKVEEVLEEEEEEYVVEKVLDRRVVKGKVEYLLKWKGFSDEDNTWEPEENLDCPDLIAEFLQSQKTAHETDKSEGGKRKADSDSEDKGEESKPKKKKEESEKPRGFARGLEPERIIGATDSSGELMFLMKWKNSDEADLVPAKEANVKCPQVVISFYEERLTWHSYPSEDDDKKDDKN
#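 Compound inhibition of the preformed complex between 50 nM HP1-beta and 50 nM biotinylated H3K9me3 peptide was read by AlphaScreen. Buffer was PBS pH 7.4 with 0.01% Tween-20. Incubations ran 30 min at room temperature, with 10 ug/mL donor/acceptor beads.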
# GLS inh – blocks human kidney-isoform glutaminase activity | O94925 | GLS enzymatic activity, qHTS titration | Potency, µM (top dose mostly 45.5 µM), hits mostly inhibitors | 410,000 tested, 0.21% active | AID 624170
#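 Assay buffer: 45 mM KH2PO4 pH 8.2, 0.02% Tween-20. hKGA acts on L-glutamine (1 mM solution added); product glutamate is reported by an oxidase/peroxidase Amplex Red coupling, with fluorescence taken at baseline and 30 min.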
# Hits are given with their value; n = inactive; u = inconclusive; x = not tested or not shown; ! = not active in a repeat; [ ] = dose if it differs, or a comment. In the library only some 10% were active in any assay of this set; here they are far more common. Calls follow the shape of the dose curve; as a rule, active = well fitted curve in the direction sought with a large enough effect; inconclusive = small, poorly fitted or top-dose-only effect, or another doubt; inactive = no such curve, though single readings can be large; an effect the other way counts as inactive or inconclusive.
SMILES,G9a block,JMJD2A Tudor inh,BAZ2B inh,HP1b binding inh,GLS inh
Cc1ccc(N(CCC#N)C(=O)COC(=O)C2CCN(S(=O)(=O)c3ccc4c(c3)OCCO4)CC2)cc1,32µM,n,n,n,n
O=C(Cc1ccc(S(=O)(=O)N2CCCC2)s1)Nc1cccc([N+](=O)[O-])c1,x,u,x,n,n
COc1cc(CC(=O)Nc2ccc3c(c2)CCC3)cc(OC)c1OC,n,n,n,n,n
c1ccc(CC2CCN(C3=Nc4cccc5cccc3c45)CC2)cc1,u,22µM,50µM,u,n
Cc1ccc(C(C)C)cc1OCC(=O)Nc1ccc(N2CCCCC2)cc1,16µM,u,28µM,u,n
O=C1C=CC(=O)N1,2µM,n,n,u,n
COc1ccc(CN(CC2CCC(C(=O)O)CC2)C(=S)Nc2ccc(C)c(Cl)c2)cc1 (centres undefined),u,n,n,n,n
O=C(CN1CCN(S(=O)(=O)c2ccc(F)c(Cl)c2)CC1)N1CCc2ccccc2C1,x,n,x,n,n
COc1cc(/C=N/Nc2ccc(Cl)c(C(=O)O)c2)ccc1OCC(=O)N1C(C)CCCC1C (centres undefined),50.1µM,n,n,n,u
O=C(CC1S/C(=N/N=C2CCCCCC2)NC1=O)Nc1ccccc1F (centres undefined),n,n,n,n,n
COc1cccc(CSc2nc(-c3ccccc3F)nc3c2Cc2c(CO)cnc(C)c2O3)c1,n,n,n,n,n
COc1ccc(N2CCN(C(=O)c3cc(-c4cccs4)nc4ccccc34)CC2)cc1,22µM,u,u,n,n
O=C1CS(=O)(=O)N(Cc2cccc(F)c2)c2ccc(Br)cc21,n[2.33 µM],n,n,n,n
CC1(c2ccc([N+](=O)[O-])cc2)NC(=O)N(CC(=O)Nc2ccc(N3CCCCC3)cc2)C1=O (centres undefined),11µM,u,35µM,u,n
CC1(C)Cc2cccc(OCC(=O)N3CCN(S(=O)(=O)c4ccc(F)cc4)CC3)c2O1,n[2.33 µM],n,n,n,n
O=C(NCc1ccccc1)/C(=C/c1ccco1)NC(=O)c1ccco1,35µM,n,n,n,n
CCC(C)NC(=O)[C@@H]1CCCN1C(=O)C1CCN(S(=O)(=O)c2ccc(C)cc2)CC1 (some centres undefined),x,n,n,n,n
O=C1CCN(S(=O)(=O)c2ccc(Cl)cc2)N1,u,n,n,n,n
CC(C)NC[C@@H](O)c1ccc(O)c(O)c1,17.8µM!,44.7µM,u,u,n
COc1ccccc1N1CCN(C(=O)COc2cccc3ccccc23)CC1,n,n,n,n,n
O=C1Nc2cc(C(F)(F)F)ccc2N2CCCCC12 (centres undefined),50µM,n,n,n,n
COc1ccc(-c2nc(=S)[nH][nH]2)cc1OC,0.56µM,2.8µM,56µM,u,n
CC(C)(C)OC(=O)C[C@@H]1C/C=C\C[C@@H](CC(=O)N(CCO)Cc2ccccc2)C(=O)NC[C@H](c2ccccc2)OC1=O,x,n,x,n,n
CCC(C)N(C(=O)COC(=O)c1ccc(N)c([N+](=O)[O-])c1)C1CCS(=O)(=O)C1 (centres undefined),x,x,x,x,n
COc1ccc2oc(=O)c(/C(C)=N/Nc3ccccc3)cc2c1,12.6µM,n,x,n,n
SMILES,G9a block,JMJD2A Tudor inh,BAZ2B inh,HP1b binding inh,GLS inh
Cc1nc(C)c(-c2csc(Nc3ccc(O)c(C(=O)O)c3)n2)s1,79.4µM,n,u,n,u
N=C1C(c2ccccc2)=C(O)CN1c1cccc(S(N)(=O)=O)c1,n,n,n,n,n
O=C(NCc1cccnc1)C1CC(c2ccccc2O)=NO1 (centres undefined),25µM,50µM,u,n,n
O=C(O)C(=O)Nc1nc(-c2ccc3c(c2)OCCO3)cs1,32µM,n,u,n,n
COc1cc(/C=C2/C(=N)N3C(=NC2=O)SN=C3S(C)(=O)=O)ccc1OS(=O)(=O)c1ccccc1,25µM,x,50µM,x,x
Fc1ccc(-n2ncc3c(Nc4ccc5c(c4)OCCO5)ncnc32)cc1,n,n,n,n,n
COc1ccccc1C(NC(=O)C1CCN(CCOc2ccc3ccccc3c2)CC1)c1ccccn1 (centres undefined),x,x,x,x,n
O=C(c1ccc2c(c1)OCCO2)N(Cc1cccnc1)c1nc2c(F)cccc2s1,n,n,n,n,n
CCN(CC)CCN(C(=O)c1ccc(S(=O)(=O)N(C)C2CCCCC2)cc1)c1nc2c(C)cccc2s1,n,n,n,n,n
